Values without a mark were called inactive. Calls follow the shape of the dose curve; as a rule, active = well fitted curve in the direction sought with a large enough effect in the repeat runs; inconclusive = weak or mixed curves; inactive = flat fitted curve, though single readings scatter.

The text below walks through data of PubChem BioAssay (Tox21).
% is scaled to controls: 0 for no effect and ±100 for the full control effect.

The experiment is described as follows: qHTS assay to test for compound auto fluorescence at 460 nm (blue) in HepG2 cell free culture (AID 720685). As to conditions: Cell-free culture medium, blue autofluorescence 405/460 nm; series mostly up to 91.3 µM; fluorescence, % of fluorescent control: at the top concentration. The source says:
U.S. Tox21 Program National Center for Advancing Translational Sciences [NCATS] NIH Chemical Genomics Center [NCGC] U.S. Environmental Protection Agency [EPA] National Institutes of Environmental Health Sciences [NIEHS] National Toxicology Program [NTP] U.S. Food and Drug Administration [FDA] Tox21 Assay Overview: Compound auto fluorescence often interferes with screening of the compound library against various biological targets and signaling pathways. Some of these compounds may have fluorophoric properties. Such properties may interfere with the assay outputs resulting in false positives and/or negatives. To decrease such complications and ensure the compound activities are relevant in terms of biological response, the Tox21 10K compound library was screened for auto fluorescence. From the fluorophores used as reporter signals in our screening assays, the auto fluorescence equivalencies of compounds against three fluorophores have been evaluated: Triamterene, Fluorescein and Rose Bengal sodium for blue, green and red fluorescence, respectively. The fluorescence intensities were measured using Excitation/Emission wavelengths at 405/460nm, 485/535nm and 540/590nm for blue, green and red labels, respectively. This assay includes the blue fluorescence data.
Tox21 Assay Protocol Summary: 5 uL of culture medium (MEM containing 10% FBS) per well was dispensed into black wall/clear bottom 1536-well plates using a Multidrop Combi Dispenser (ThermoFisher Scientific, Waltham, MA). After 23 nL compound or DMSO vehicle was transferred into assay plate by a pintool work station (Kalypsys, San Diego, CA), fluorescence intensities in the assay plates were measured by an Envision (PerkinElmer, Shelton, CT) plate reader using three labels for measuring blue, green and red fluorescence at […] 460, 535 and 590nm respectively.
For the compound `CCC(CO)CO`, the “fluorescence, % of fluorescent control” value was -0.0112%.

In the case of `CCCCCCCCC(=O)OCC`, the “fluorescence, % of fluorescent control” value is -0.0389%.

Regarding `CCOc1ccc(NC(=O)OC(C)C)cc1OCC`, the “fluorescence, % of fluorescent control” value is 0.229%.

Regarding `O=S(=O)(O)CCO`, the “fluorescence, % of fluorescent control” value was 0.0599% [at 95.7 µM].

As for `Cc1nc2ccccc2c(=O)o1`, the “fluorescence, % of fluorescent control” value is 0.0386%.

In the case of `CC1=NN(c2ccc(S(=O)(=O)O)cc2)C(=O)C1N=Nc1ccccc1` (stereo not given), the “fluorescence, % of fluorescent control” value is -0.696%.

On to `Cc1oc(=O)oc1CN1CCN(c2cc3c(cc2F)c(=O)c(C(=O)O)c2n3C(C)S2)CC1` (stereo not given), for which the “fluorescence, % of fluorescent control” value is -0.0171% [at 46 µM].

With `SCCSCCS`, the “fluorescence, % of fluorescent control” value was -0.206%.

Turning to `CC1CCC(C(C)(C)S)C(=O)C1` (stereo not given), the “fluorescence, % of fluorescent control” value was -0.116%.

For `CCCCCC1Nc2cc(C(F)(F)F)c(S(N)(=O)=O)cc2S(=O)(=O)N1` (stereo not given), the “fluorescence, % of fluorescent control” value is -0.136% [at 46 µM].

For the compound `COc1cc2c(Nc3ccc(Br)cc3F)ncnc2cc1OCC1CCN(C)CC1`, the “fluorescence, % of fluorescent control” value was 0.25% [at 46 µM].

Regarding `O=C(O)CCNC(=O)c1ccccc1`, the “fluorescence, % of fluorescent control” value was 0.008% [at 46 µM].

Consider `Cc1cc(C)cc([N+](=O)[O-])c1`, for which the “fluorescence, % of fluorescent control” value is -0.094% [at 95.7 µM].

Consider `C[Si]1(C)N[Si](C)(C)N[Si](C)(C)N1`, for which the “fluorescence, % of fluorescent control” value is -0.194%.

Take `CCCOC(=O)CCCCC(=O)OCCC`: the “fluorescence, % of fluorescent control” value is -0.0278%.

Consider `O=C(O)c1ccccc1C(=O)Nc1ccc(S(=O)(=O)Nc2nccs2)cc1`, for which the “fluorescence, % of fluorescent control” value is -0.0351% [at 46 µM].

On to `CC(=O)c1ccc(OCC(=O)N2CCCCC2)cc1`, for which the “fluorescence, % of fluorescent control” value is -0.0038% [at 46 µM].

As to `C=C(C)[C@@H]1CC[C@@H](C)C[C@@H]1O`, the “fluorescence, % of fluorescent control” value is 0.114%.

`C=CCOc1cc(Cl)ccc1C(=O)NCCN(CC)CC`: the “fluorescence, % of fluorescent control” value was 0.0506% [at 46 µM].

With `O=C(/C=C/c1ccccc1)NCCO`, the “fluorescence, % of fluorescent control” value was -0.111% [at 46 µM].

For the compound `CCCCCCCC[Si](OCC)(OCC)OCC`, the “fluorescence, % of fluorescent control” value is -0.038%.

Take `CCCCC[Si](OCC)(OCC)OCC`: the “fluorescence, % of fluorescent control” value is 0.252%.

`CCCCC(CC)C(=O)OC(C)C` (stereo not given): the “fluorescence, % of fluorescent control” value was 0.0216%.

In the case of `CCCCOC(=O)C(C)OC(=O)CCC` (stereo not given), the “fluorescence, % of fluorescent control” value is 0.0832%.

With `CCCCCCCCCCCCC1CO1` (stereo not given), the “fluorescence, % of fluorescent control” value was -0.0315%.

On to `Cc1nc(C)nc(N2C[C@@H](C)N(c3ccnc([C@@H](C)O)n3)[C@@H](C)C2)n1`, for which the “fluorescence, % of fluorescent control” value was 0.131% [at 46 µM].

In the case of `C=C[Si](C)(C)O[Si](C)(C)C=C`, the “fluorescence, % of fluorescent control” value is 0.0227%.

Regarding `CCCCCC(=O)OCC`, the “fluorescence, % of fluorescent control” value is -0.0824%.

As for `CCNC(=O)/C=C/c1cccc(Br)c1`, the “fluorescence, % of fluorescent control” value is 0.195% [at 46 µM].

As to `NS(=O)(=O)c1cc2c(cc1Cl)NC(C(Cl)Cl)NS2(=O)=O` (stereo not given), the fluorescence, % of fluorescent control is -0.0397% [at 18.6 µM].

Consider `COc1cc2c3cc1Oc1cc(ccc1O)C[C@@H]1c4c(cc(OC)c(O)c4Oc4ccc(cc4)C[C@@H]3N(C)CC2)CC[N+]1(C)C`, for which the “fluorescence, % of fluorescent control” value was -0.146% [at 46 µM].

As for `O=c1[nH]c(=O)c2ccccc2o1`, the “fluorescence, % of fluorescent control” value is -0.0096% [at 46 µM].

For the compound `CCCO`, the “fluorescence, % of fluorescent control” value is -0.0057%.

Regarding `CC(=O)N(CC(O)CO)c1c(I)c(C(=O)NCC(O)CO)c(I)c(C(=O)NCC(O)CO)c1I` (stereo not given), the “fluorescence, % of fluorescent control” value was 0.0336% [at 46 µM].

For `CCC(=O)c1ccc(O)cc1`, the “fluorescence, % of fluorescent control” value is -0.0465% [at 46 µM].

For `OC(CCN1CCCCC1)(c1ccccc1)c1ccccc1`, the “fluorescence, % of fluorescent control” value was -0.0137% [at 46 µM].

For `O=C(O)c1ccccc1C(=O)OCc1ccccc1`, the “fluorescence, % of fluorescent control” value was 0.104%.

Turning to `CC(=O)OC(C(=O)c1ccccc1)c1ccccc1` (stereo not given), the “fluorescence, % of fluorescent control” value was 0.0275%.

Turning to `FC(F)(F)/C(=N\OCC1OCCO1)c1ccc(Cl)cc1`, the “fluorescence, % of fluorescent control” value was -0.0125%.

As for `C=COCCOCCOC=C`, the “fluorescence, % of fluorescent control” value was -0.0129%.
